What all share (design): scale not given: direction of the effect not stated beside the values
In assay [1] the target is Protein translocase subunit SecA (Escherichia coli (strain K12)) (UniProt P10408). Kind of assay: Assay to Identify E. coli SecA ATPase Inhibitors. It counts as functional. Particulars: 30 µM.
For assay [2], the target named is T1, Ubiquitin-activating enzyme e1, putative (Leishmania donovani (strain BPK282A1)) (UniProt E9BSI1).
T1 sequence (whole entry): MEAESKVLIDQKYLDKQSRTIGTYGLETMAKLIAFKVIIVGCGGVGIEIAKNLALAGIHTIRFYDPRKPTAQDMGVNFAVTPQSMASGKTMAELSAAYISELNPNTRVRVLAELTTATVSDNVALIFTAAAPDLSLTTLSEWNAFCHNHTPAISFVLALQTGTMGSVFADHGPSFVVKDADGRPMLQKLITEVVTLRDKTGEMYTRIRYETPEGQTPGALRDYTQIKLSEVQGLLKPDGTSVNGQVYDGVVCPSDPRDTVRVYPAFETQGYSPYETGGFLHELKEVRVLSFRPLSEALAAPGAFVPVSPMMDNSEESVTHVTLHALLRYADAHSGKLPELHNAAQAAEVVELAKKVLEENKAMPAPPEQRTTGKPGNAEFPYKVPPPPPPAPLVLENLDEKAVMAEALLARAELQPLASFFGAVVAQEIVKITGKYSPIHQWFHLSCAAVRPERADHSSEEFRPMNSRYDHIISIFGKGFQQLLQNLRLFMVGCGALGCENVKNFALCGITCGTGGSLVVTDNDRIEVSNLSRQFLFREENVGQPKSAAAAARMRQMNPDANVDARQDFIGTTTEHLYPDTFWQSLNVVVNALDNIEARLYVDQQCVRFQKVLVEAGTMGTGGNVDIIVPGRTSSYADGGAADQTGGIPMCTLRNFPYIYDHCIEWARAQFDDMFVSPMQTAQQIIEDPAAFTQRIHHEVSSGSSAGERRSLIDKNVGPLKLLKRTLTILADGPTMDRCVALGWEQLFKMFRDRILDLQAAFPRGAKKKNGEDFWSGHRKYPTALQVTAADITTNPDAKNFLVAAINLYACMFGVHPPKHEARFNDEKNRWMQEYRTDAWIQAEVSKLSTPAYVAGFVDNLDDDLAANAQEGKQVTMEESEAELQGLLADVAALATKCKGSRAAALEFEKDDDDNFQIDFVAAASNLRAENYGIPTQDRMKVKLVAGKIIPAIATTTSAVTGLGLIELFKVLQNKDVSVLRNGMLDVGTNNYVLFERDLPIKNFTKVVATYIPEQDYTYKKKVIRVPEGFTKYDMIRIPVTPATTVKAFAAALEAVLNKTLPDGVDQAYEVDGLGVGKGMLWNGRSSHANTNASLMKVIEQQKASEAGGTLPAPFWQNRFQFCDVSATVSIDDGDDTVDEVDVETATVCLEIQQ
Kind of assay: Leishmania donovani Ubiquitin Activating Enzyme (LdE1). The note with it: 30 µM. It counts as functional.

Assay [3] deals with AMP-activated protein kinase, AMPK (Homo sapiens) (UniProt P54646+O43741+P54619+Q9UGJ0+Q9Y478+Q13131+Q9UGI9). Description: AMP-dependent Kinase enzyme assay. An in vitro enzyme assay that detects ADP turnover that is directly proportional to AMPK activity. This uses naive AMPK that is activated during the assay with MK-8722. Particulars: 30 µM. It counts as functional.
For assay [4], the target named is Sialic acid-binding Ig-like lectin 9 (Homo sapiens) (UniProt Q9Y336). Description: Hs-Siglec9 ALPHAscreen SOP 20170721. Particulars: 10 µM. In general terms: Bead proximity is the source of the signal in Alpha formats.
Chain of Sialic acid-binding Ig-like lectin 9 (Homo sapiens) (Q9Y336 whole entry): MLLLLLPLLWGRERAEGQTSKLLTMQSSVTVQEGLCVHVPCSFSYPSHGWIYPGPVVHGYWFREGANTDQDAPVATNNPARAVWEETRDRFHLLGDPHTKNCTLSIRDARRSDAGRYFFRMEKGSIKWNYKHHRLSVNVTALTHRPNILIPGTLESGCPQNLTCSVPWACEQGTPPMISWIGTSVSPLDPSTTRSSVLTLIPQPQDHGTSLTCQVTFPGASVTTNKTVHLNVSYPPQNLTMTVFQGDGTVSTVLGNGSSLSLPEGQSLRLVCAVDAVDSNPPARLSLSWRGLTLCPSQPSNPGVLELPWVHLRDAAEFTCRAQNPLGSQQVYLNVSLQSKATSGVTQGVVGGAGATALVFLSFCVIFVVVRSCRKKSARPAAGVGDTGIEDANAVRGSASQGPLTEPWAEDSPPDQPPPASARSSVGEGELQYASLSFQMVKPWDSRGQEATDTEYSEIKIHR
In assay [5] the test system is Trypanosoma cruzi. Description: Trypanosoma cruzi phosphomannomutase and mannose-1-phosphate guanylyltransferase assay. In kind it is functional. The note with it: 10 µM.
Assay [6] deals with T2, Arginase-2, mitochondrial (Homo sapiens) (UniProt P78540).
T2 sequence (whole entry): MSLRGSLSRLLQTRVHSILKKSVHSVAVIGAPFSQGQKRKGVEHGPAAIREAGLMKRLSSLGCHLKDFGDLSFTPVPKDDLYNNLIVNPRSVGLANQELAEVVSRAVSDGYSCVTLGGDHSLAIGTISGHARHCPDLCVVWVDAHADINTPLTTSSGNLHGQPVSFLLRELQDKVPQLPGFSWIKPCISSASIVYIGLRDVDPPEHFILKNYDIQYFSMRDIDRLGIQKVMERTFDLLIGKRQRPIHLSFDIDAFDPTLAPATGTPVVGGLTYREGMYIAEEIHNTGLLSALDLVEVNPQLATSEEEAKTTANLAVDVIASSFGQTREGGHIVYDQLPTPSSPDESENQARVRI
Kind of assay: in vitro enzyme assay to detect the production of urea directly proportional to the activity of Arginase II. Also: in the data most compounds retested in dose-response had high values. It counts as functional. The note with it: 33.3 µM.

Assay [7] has as its target T3, Proteasome subunit beta (Trypanosoma cruzi) (UniProt O96673).
T3 sequence (whole entry): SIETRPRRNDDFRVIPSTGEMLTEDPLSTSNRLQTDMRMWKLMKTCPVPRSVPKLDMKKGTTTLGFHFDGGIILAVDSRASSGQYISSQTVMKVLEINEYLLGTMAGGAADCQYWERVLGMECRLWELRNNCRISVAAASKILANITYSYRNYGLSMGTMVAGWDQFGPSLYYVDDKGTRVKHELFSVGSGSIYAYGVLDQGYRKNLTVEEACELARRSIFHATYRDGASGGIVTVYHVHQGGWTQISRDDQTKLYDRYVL
Description: Trypanosoma cruzi proteasome chymotrypsin-like activity (TcProtChymo) assay. Also: in the data most compounds retested in dose-response had high values. In kind it is functional. Particulars: 9.37 µM.

Assay [8] is filed under the species Homo sapiens. Kind of assay: To identify inhibition of the IFN signalling (Jak-Stat) pathway via expression of an eGFP reporter gene under the control of an IFN-stimulated response element (ISRE) containing MxA promoter. It counts as functional. Particulars: 30 µM. Background: In a reporter assay the amount or activity of a reporter protein is the signal.
Assay [9] deals with T4, Tyrosyl-tRNA synthetase, putative (Trypanosoma cruzi (strain CL Brener)) (UniProt Q4DSP6).
T4 sequence (whole entry): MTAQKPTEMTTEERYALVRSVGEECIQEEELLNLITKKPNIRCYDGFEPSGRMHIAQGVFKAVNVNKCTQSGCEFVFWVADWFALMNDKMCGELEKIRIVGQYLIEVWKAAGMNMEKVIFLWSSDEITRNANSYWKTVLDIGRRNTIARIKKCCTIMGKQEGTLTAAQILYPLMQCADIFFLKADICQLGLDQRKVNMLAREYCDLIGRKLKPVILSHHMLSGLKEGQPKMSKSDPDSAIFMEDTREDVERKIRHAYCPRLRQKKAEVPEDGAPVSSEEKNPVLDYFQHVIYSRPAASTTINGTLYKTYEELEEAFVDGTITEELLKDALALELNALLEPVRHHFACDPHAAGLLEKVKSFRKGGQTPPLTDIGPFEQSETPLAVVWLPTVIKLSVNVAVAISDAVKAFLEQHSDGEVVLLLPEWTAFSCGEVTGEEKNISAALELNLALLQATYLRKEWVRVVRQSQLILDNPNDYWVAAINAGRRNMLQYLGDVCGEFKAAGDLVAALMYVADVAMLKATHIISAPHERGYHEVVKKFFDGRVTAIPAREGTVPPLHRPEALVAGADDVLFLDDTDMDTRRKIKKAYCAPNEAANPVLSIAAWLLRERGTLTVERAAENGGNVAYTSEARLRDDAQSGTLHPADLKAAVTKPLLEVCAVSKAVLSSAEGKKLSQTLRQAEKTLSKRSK
Description: Trypanosoma cruzi tyrosyl tRNA synthetase (TcYRS) _High Tyrosine SOP. Also: in the data most compounds retested in dose-response had high values. In kind it is functional. The note with it: 30 µM.

Assay [10] concerns the target T4, Tyrosyl-tRNA synthetase, putative (Trypanosoma cruzi (strain CL Brener)). Kind of assay: Trypanosoma cruzi tyrosyl tRNA synthetase (TcYRS) SOP. It counts as functional. Particulars: 30 µM.
Assay [11] deals with Chromo domain-containing protein 1 (Saccharomyces cerevisiae (strain ATCC 204508 / S288c) (Baker's yeast)) (UniProt P32657). Description: ScCHD-1 Enzyme Inhibition Assay. Also: in the data most compounds retested in dose-response had high values. It counts as functional. The note with it: 30 µM.
Chain of Chromo domain-containing protein 1 (Saccharomyces cerevisiae (strain ATCC 204508 / S288c) (Baker's yeast)) (P32657 whole entry, the tested form may be a part): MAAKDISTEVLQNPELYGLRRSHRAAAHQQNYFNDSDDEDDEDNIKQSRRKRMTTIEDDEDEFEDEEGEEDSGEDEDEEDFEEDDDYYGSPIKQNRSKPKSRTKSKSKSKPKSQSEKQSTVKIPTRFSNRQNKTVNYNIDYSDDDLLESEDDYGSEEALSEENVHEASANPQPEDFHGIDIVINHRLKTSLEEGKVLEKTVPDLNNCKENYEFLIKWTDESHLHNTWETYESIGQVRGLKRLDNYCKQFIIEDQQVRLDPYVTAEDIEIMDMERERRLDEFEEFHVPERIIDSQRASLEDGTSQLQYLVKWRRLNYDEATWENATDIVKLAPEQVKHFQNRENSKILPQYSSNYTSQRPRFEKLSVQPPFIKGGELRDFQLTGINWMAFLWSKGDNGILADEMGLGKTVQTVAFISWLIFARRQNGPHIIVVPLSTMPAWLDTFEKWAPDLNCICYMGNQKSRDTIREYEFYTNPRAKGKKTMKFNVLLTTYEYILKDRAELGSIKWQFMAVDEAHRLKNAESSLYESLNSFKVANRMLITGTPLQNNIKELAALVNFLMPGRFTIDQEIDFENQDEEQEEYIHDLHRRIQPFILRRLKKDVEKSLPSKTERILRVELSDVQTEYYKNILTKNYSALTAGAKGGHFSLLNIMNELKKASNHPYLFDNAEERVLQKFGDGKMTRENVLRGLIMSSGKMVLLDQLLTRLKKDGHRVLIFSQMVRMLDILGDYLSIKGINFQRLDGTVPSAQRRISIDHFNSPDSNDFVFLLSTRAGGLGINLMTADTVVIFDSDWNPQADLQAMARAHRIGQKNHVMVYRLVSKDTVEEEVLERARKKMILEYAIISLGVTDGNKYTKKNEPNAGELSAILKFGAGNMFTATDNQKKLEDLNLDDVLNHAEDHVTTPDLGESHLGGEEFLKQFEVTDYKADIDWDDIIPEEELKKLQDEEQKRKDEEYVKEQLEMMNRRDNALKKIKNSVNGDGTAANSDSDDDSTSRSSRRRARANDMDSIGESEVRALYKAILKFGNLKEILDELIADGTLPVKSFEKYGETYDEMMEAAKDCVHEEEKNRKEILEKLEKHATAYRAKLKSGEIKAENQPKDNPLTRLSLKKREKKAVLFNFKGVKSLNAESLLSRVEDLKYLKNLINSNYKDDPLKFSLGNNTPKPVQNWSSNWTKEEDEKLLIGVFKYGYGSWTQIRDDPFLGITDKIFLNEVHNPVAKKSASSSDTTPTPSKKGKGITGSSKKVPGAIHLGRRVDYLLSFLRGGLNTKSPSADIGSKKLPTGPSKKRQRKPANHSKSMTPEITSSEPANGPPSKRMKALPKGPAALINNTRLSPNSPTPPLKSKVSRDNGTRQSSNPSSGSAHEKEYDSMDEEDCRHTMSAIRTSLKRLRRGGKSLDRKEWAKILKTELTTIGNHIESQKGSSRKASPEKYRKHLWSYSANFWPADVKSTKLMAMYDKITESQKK

Here are results for eleven compounds from ChEMBL document CHEMBL3988442, “University of Dundee, Small-Polar-MMV Screening Library” (2021).

For some of these results: Results with a measured potency or affinity are listed apart.

Chain of Protein translocase subunit SecA (Escherichia coli (strain K12)) (P10408 whole entry): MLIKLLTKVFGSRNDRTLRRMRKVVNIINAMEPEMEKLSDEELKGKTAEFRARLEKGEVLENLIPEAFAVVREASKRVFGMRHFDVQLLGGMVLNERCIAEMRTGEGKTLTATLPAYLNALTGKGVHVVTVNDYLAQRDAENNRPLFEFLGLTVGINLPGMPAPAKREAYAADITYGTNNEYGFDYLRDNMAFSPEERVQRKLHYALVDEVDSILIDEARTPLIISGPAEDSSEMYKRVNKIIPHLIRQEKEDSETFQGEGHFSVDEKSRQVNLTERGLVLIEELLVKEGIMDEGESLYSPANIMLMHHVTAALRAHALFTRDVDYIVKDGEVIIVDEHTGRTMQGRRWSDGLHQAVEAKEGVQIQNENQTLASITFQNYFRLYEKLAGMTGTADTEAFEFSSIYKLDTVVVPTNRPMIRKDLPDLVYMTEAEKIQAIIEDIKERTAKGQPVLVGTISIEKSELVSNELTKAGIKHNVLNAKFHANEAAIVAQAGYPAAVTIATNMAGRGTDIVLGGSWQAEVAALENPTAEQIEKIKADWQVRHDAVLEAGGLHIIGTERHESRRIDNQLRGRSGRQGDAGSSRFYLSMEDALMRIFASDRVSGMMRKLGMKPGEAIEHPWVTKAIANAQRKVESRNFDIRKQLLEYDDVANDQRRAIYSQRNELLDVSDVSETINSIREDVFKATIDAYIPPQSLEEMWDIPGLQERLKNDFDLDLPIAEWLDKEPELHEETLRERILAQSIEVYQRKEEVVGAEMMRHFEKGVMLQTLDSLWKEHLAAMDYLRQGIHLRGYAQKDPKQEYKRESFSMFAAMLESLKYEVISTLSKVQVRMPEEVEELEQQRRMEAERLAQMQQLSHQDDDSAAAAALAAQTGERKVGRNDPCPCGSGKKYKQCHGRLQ

On to `CCn1ccnc1CN1CCN(CC(=O)NC(=O)NC2CC2)CC1`, for which the Percent Effect in [1] was -0.559%; in assay [2] it was 13.2%; in assay [3] it was 1.1%; in assay [4], 4.6%; in assay [5], 3.95%; in assay [6] it was 0%. The Percent Effect is 16.5% in [7]; -2.49% in assay [8]; 8.33% in assay [9]; 19.5% in assay [10]; -6.48% in [11].

Take `CC(C)c1nnc2ccc(N3CCC(C(=O)Nc4nccs4)CC3)nn12`: the Percent Effect in assay [1] is -2.74%; in [2], 9.33%; in [3] it was 5.47%; in assay [4] it was 1.19%; in assay [5] it was 3.54%; in assay [6], -0.528%. Besides, the Percent Effect was 12.6% in assay [7]; 82.9% in assay [8]; 13.8% in assay [9]; 23.1% in assay [10]; -2.21% in [11].

On to `Cc1ncsc1C(=O)N(C)Cc1cccc(Cl)c1`, for which the Percent Effect in assay [1] is 0.989%; in [2], 18.4%; in [3], -2.9%; in assay [4], -2.59%; in [5], 2.44%; in [6] it was -2.3%. For the same compound, the Percent Effect in [7] is 20.6%; in assay [8], 7.48%; in [9], 5.39%; in assay [10], 19.5%; in assay [11] it was -10.9%.

Turning to `CC(C)c1nc2c(n1C)CCN(Cc1nc(-c3cccs3)no1)C2`, the Percent Effect in assay [1] was -5.48%; in [2] it was -5.41%; in assay [3], 8.78%; in assay [4] it was 3.18%; in assay [5] it was 1.21%; in assay [6], -1.66%. Besides, the Percent Effect in [7] came to 2.33%; in [8], 0.809%; in [9], 6.93%; in [10], 11%; in assay [11] it was 9.28%.

In the case of `O=C(CN1CCCC(Cn2cncn2)C1)NCc1ccco1` (stereo unspecified), the Percent Effect in [1] is -2.6%; in [2], 0%; in [3], -4.08%; in [4], -5%; in [5], -8.12%; in [6] it was 8.27%. The Percent Effect in assay [7] was 7.87%; in [8], 6.12%; in assay [9] it was 1.48%; in assay [10] it was -1.24%; in assay [11] it was 4.31%.

As to `Cc1nc(CN2C[C@@H]3CN(C(=O)C4CC4)C[C@@H]3C2=O)cs1`, the Percent Effect was -1.35% in assay [1]; 18.9% in assay [2]; 1.84% in assay [3]; -11.9% in assay [4]; -5.57% in assay [5]; 4.78% in assay [6]. In addition, the Percent Effect in [7] is 14.9%; in assay [8], 18.6%; in [9], 1.08%; in [10] it was 10.3%; in [11], -6.89%.

Turning to `O=C(c1cccnc1)N1CCc2ncnc(C3CCOC3)c2CC1` (stereo unspecified), the Percent Effect in [1] is 0.619%; in assay [2] it was 10.7%; in [3], 5.98%; in [4] it was -10.8%; in assay [5] it was -5.71%; in assay [6], 3.5%. For the same compound, the Percent Effect amounted to 10.8% in assay [7]; 2.86% in assay [8]; 4.25% in assay [9]; 11.5% in [10]; 3.31% in assay [11].

As for `CC(=O)Nc1nc(CN2CCn3c(nnc3C3CC3)C2)cs1`, the Percent Effect in [1] was -1.36%; in assay [2], 5.41%; in assay [3], 0.348%; in [4], 6.61%; in assay [5], 5.11%; in assay [6], -9.06%. The Percent Effect in assay [7] is -3.59%; in assay [8], 2.7%; in assay [9], 0.99%; in [10], 11%; in assay [11], -3.08%.

Regarding `COc1ccc2cc(C(=O)N3CCCCC3Cn3cccn3)[nH]c2c1` (stereo unspecified), the Percent Effect is -8.67% in assay [1]; 0% in [2]; 2.23% in assay [3]; 5.53% in assay [4]; -0.562% in [5]; 2.13% in [6]. Besides, the Percent Effect was 1.86% in assay [7]; 2.73% in assay [8]; 0% in assay [9]; 2.44% in assay [10]; -1.29% in assay [11].

With `CCOCCCC(=O)NCc1cn2cc(Br)ccc2n1`, the Percent Effect was -1.32% in [1]; 7.89% in assay [2]; 1.23% in assay [3]; -4.68% in [4]; -1.66% in [5]; 0% in [6]. The Percent Effect in assay [7] is 24.1%; in assay [8] it was -9.79%; in assay [9], 6.38%; in [10] it was 15.6%; in assay [11], -2.98%.

With `CCOC(=O)c1sc(NC(=O)CN(C)S(C)(=O)=O)c(C#N)c1C`, the Percent Effect in assay [1] was -1.3%; in [2], 10.4%; in assay [3], 11.5%; in [4], -2.4%; in [5], -1.87%; in assay [6], 4.52%. In addition, the Percent Effect in assay [7] is 9.4%; in assay [8], 21.1%; in assay [9], 3.17%; in assay [10], 14.1%; in [11], -8.72%.
